Among the data in PubChem BioAssay (Tox21) are Potency, activity change, positive = activation and max response values, retold here.

Values joined by “and” are separate entries in the source; they are usually repeats but may differ in a detail not shown here. Equal entries are not always repeated. Results filed as inconclusive are left out. Some structures have more than one record in an assay (separate samples or runs), and their calls can disagree. Active and inactive are the calls of the source. Unless noted, calls follow the shape of the dose curve; as a rule, active = well fitted curve in the direction sought with a large enough effect in the repeat runs; inconclusive = weak or mixed curves; inactive = no such curve, though single readings can be large; an effect the other way counts as inactive or inconclusive.

The nature of assay [1]: qHTS assay to identify small molecule agonists of H2AX - cell viability counter screen (AID 1224847; calls by dose curve; also: nearly all actives have a fitted effect of over 30% in size; also: potency is read from the fitted curve at half-maximal effect). The gist of the method: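 Counter-screen for viability: CellTiter-Glo ATP luminescence read after 3 h compound treatment (15-point titration, 0.76% DMSO final) of CHO-K1 cells at 37C, with 30 min room-temperature reagent incubation.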
(In general: Quantitative high-throughput screening tests each substance at several concentrations.)

Assay [2] in a line: qHTS assay to identify small molecule agonists of the estrogen related receptor (ERR) signaling pathway from Tox21 library (AID 1224849; calls by dose curve; also: nearly all actives have a fitted effect of over 15% in size). Conditions: ERR reporter cell line, ONE-Glo luciferase, 18 h. The procedure, abridged:
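Agonist signal is luciferase luminescence from an ERR reporter cell line treated 18 h at 37 C with DMSO-dissolved compounds, read 30 min after ONE-Glo addition at room temperature.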

Assay [3] can be described thus: qHTS RealTime-Glo MT Cell Viability Assay in HepG2 cells - 24 hour (AID 1224867). Also: nearly all actives have a fitted effect of over 50% in size. Also: potency is read from the fitted curve at half-maximal effect. The procedure, abridged: (§1)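 Tox21 10K library screened in qHTS format on HepG2 cells carrying RealTime-Glo reagents. Compounds were added after a 5 h preincubation, and the luminescent signal from continuous culture was measured repeatedly during 40 h treatment.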
The nature of assay [4]: qHTS RealTime-Glo MT Cell Viability Assay in HepG2 cells - 8 hour (AID 1224873). Also: nearly all actives have a fitted effect of over 55% in size. Also: potency is read from the fitted curve at half-maximal effect. The procedure, abridged: (§2)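 Real-time viability: cells seeded at 600 per well together with NanoLuc and cell-permeant prosubstrate, compounds added after 5 h incubation. Luminescence tracked at 0, 8, 16, 24, 32 and 40 h of exposure.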
Assay [5] in a line: A CellTox Green Cytotoxicity Assay to monitor cytotoxicity in HEK293 cells - 24 hour (AID 1224875). Also: nearly all actives have a fitted effect of over 45% in size. Also: potency is read from the fitted curve at half-maximal effect. The gist of the method:
(§3)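 Cytotoxicity was tracked continuously in HEK293 cells by a DNA-binding dye excluded from viable cells. Compounds were transferred in DMSO 5 h after seeding; fluorescence was recorded at intervals up to 40 h.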

A short description of assay [6]: A CellTox Green Cytotoxicity Assay to monitor cytotoxicity in HepG2 cells - 16 hour (AID 1224876). Also: nearly all actives have a fitted effect of over 45% in size. Also: potency is read from the fitted curve at half-maximal effect. The procedure, abridged: (§4)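 Real-time, homogeneous cytotoxicity readout: dead-cell DNA staining by CellTox Green in HepG2 monolayers, fluorescence measured at timed intervals up to 40 h of continuous compound exposure.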
Assay [7] in a line: qHTS RealTime-Glo MT Cell Viability Assay in HepG2 cells - 32 hour (AID 1224877). Also: nearly all actives have a fitted effect of over 55% in size. Also: potency is read from the fitted curve at half-maximal effect. The procedure, abridged:
as §1

Assay [8] is described as follows: A CellTox Green Cytotoxicity Assay to monitor cytotoxicity in HepG2 cells - 24 hour (AID 1224878). Also: nearly all actives have a fitted effect of over 45% in size. Also: potency is read from the fitted curve at half-maximal effect. The gist of the method: as §4
Assay [9] in a line: qHTS RealTime-Glo MT Cell Viability Assay in HEK293 cells - 0 hour (AID 1224880). Also: top concentration of the series differs between compounds; nearly all actives have a fitted effect of over 45% in size. The gist of the method:
(§5)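 Nonlytic bioluminescent viability monitoring. HEK293 at 600 cells/well with reagent; 5 h settle; compound transfer by pintool; plates held at 37 C and read at set time points.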

Assay [10] can be described thus: A CellTox Green Cytotoxicity Assay to monitor cytotoxicity in HEK293 cells - 32 hour (AID 1224881). Also: nearly all actives have a fitted effect of over 40% in size. Also: potency is read from the fitted curve at half-maximal effect. The procedure, abridged: as §3
Assay [11] is described as follows: A CellTox Green Cytotoxicity Assay to monitor cytotoxicity in HepG2 cells - 0 hour (AID 1224882). Also: nearly all actives have a fitted effect of over 35% in size. Also: potency is read from the fitted curve at half-maximal effect. The procedure, abridged:
as §4

Assay [12] in a line: qHTS RealTime-Glo MT Cell Viability Assay in HEK293 cells - 32 hour (AID 1224868). Also: nearly all actives have a fitted effect of over 50% in size. Also: potency is read from the fitted curve at half-maximal effect. The procedure, abridged: (§6)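 Luminescence generated by NanoLuc from substrate produced by living HEK293 cells served as the viability signal. Each value reflects the reading at its stated time point during continuous 40 h compound exposure at 37 C.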
The nature of assay [13]: A CellTox Green Cytotoxicity Assay to monitor cytotoxicity in HEK293 cells - 0 hour (AID 1224869). Also: nearly all actives have a fitted effect of over 50% in size. The gist of the method: as §3
Assay [14] can be described thus: qHTS RealTime-Glo MT Cell Viability Assay in HepG2 cells - 40 hour (AID 1224870). Also: nearly all actives have a fitted effect of over 50% in size. Also: potency is read from the fitted curve at half-maximal effect. The gist of the method:
as §2

The nature of assay [15]: A CellTox Green Cytotoxicity Assay to monitor cytotoxicity in HEK293 cells - 40 hour (AID 1224871). Also: nearly all actives have a fitted effect of over 45% in size. Also: potency is read from the fitted curve at half-maximal effect. The procedure, abridged:
as §3

The nature of assay [16]: qHTS RealTime-Glo MT Cell Viability Assay in HEK293 cells - 16 hour (AID 1224872). Also: nearly all actives have a fitted effect of over 50% in size. Also: potency is read from the fitted curve at half-maximal effect. The procedure, abridged:
as §6

Assay [17] is described as follows: qHTS RealTime-Glo MT Cell Viability Assay in HEK293 cells - 40 hour (AID 1224874). Also: nearly all actives have a fitted effect of over 50% in size. Also: potency is read from the fitted curve at half-maximal effect. Conditions: RealTime-Glo luminescence; max response: stronger effect = lower value. The procedure, abridged:
as §5

A short description of assay [18]: A CellTox Green Cytotoxicity Assay to monitor cytotoxicity in HepG2 cells - 40 hour (AID 1224879). Also: nearly all actives have a fitted effect of over 40% in size. Also: potency is read from the fitted curve at half-maximal effect. The gist of the method:
as §4

The nature of assay [19]: qHTS assay to identify small molecule antagonists of the estrogen related receptor (ERR) signaling pathway from Tox21 library (AID 1224848). Also: nearly all actives have a fitted effect of over 50% in size. Also: potency is read from the fitted curve at half-maximal effect. The procedure, abridged:
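Reading was by luminescence 30 min after ONE-Glo addition. Before that, ERR cells at 2,000 per well had rested 6 h at 37 C/5% CO2 and then received pin-tooled compounds in DMSO for 18 h at 37 C.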

Setting [20] is: at 92.4 µM (top of the series) unless noted.
% is scaled to controls: 0 for no effect and ±100 for the full control effect.

As to `N#CC(Cl)Cl`, the Potency result in assay [1], in assay [3], in assay [4], in [5], in [6] and in assay [7] was “inactive” each time. For the same compound, the Potency result in assay [8], in [9] and in assay [10] was “inactive” in each case. Further, the activity change, positive = activation in [2] (setting [20]) is -30.9% (inactive). Further, the Potency in [11] was 1.51 µM (active).

Consider `Clc1ccc(C(c2ccccc2Cl)C(Cl)(Cl)Cl)cc1` (centres undefined), for which the Potency in assay [1] was 101 µM (active) and 66.2 µM (active); in assay [12] it was 49.3 µM (active) and inactive; in assay [15] it was 43.9 µM (active) and inactive; in assay [16], 49.3 µM (active) and inactive; in [17] it was 49.3 µM (active); in [10] it was 55.3 µM (active) and inactive. Besides, the results for the activity change, positive = activation in assay [2] (at 42.5 µM (top of the series)) and in assay [2] (at 92.4 µM (top of the series)) were -15.1% (inactive) and -41.5% (inactive), respectively. The Potency entry in assay [3], in assay [13], in assay [14], in [4], in assay [5] and in [6] was “inactive” in each case. In addition, the Potency entry in [7], in [8], in [18], in assay [9] and in assay [11] was “inactive” each time. Further, the max response in [17] is -21.7% (inactive).

Regarding `O=c1oc2ccccc2c(O)c1Cc1c(O)c2ccccc2oc1=O`, the Potency result in assay [1], in [3], in [12], in assay [13], in assay [14] and in assay [15] was “inactive” each time. Moreover, the Potency result in assay [16], in [5], in assay [6], in [7], in assay [8] and in [11] was “inactive” each time. Moreover, the activity change, positive = activation in assay [2] (setting [20]) is -18.2% [at 42.5 µM] (inactive).

Regarding `CCCCN(CCCC)C(=S)[S-].CCCCN(CCCC)C(=S)[S-].[Zn+2]`, the Potency was 80 µM (active) in assay [1]; 34.7 µM (active) in assay [3]; 11 µM (active) in [12]; 24.5 µM (active) in assay [14]; 15.5 µM (active) in assay [15]; 12.3 µM (active) in [16]. Further, the Potency in assay [4] is 21.9 µM (active); in assay [5] it was 21.9 µM (active); in assay [6] it was 48.9 µM (active); in assay [7] it was 24.5 µM (active); in assay [8], 34.7 µM (active); in assay [18] it was 24.5 µM (active). In assay [10], the Potency was 19.5 µM (active). The activity change, positive = activation in assay [2] (setting [20]) was -74.5% (inactive). For the same compound, the Potency entry in assay [9] and in assay [11] was “inactive” in each case.

Regarding `COc1cc(C=O)cc2c1[C@H](COC(N)=O)[C@]1(OC(C)=O)ON2C[C@H]2[C@@H]1N2C(C)=O`, the Potency entry in [1], in assay [13], in [15], in assay [4], in [5] and in [9] was “inactive” each time. The Potency result in assay [10] and in assay [11] was “inactive” in each case. Further, the Potency was 0.273 µM (active) in assay [19]; 0.0549 µM (active) in [12]; 0.0309 µM (active) in [17]; 0.11 µM (active) in assay [8]; 0.0776 µM (active) in [18]. Moreover, the activity change, positive = activation in [2] (setting [20]) is -41% (inactive).

For the compound `N#CCCC(Br)(C#N)CBr` (centres undefined), the Potency in assay [1] is 127 µM (active); in assay [3] it was 38.9 µM (active); in assay [12] it was 21.9 µM (active); in [14], 38.9 µM (active); in [15] it was 49 µM (active); in assay [16], 38.9 µM (active). The Potency is 49 µM (active) in [4]; 21.9 µM (active) in assay [17]; 54.9 µM (active) in assay [5]; 43.6 µM (active) in [6]; 38.9 µM (active) in assay [8]; 24.5 µM (active) in [18]. In assay [10], the Potency was 54.9 µM (active). The activity change, positive = activation in assay [2] (setting [20]) is -45.2% (inactive). The Potency result in assay [13] and in assay [9] was “inactive” in each case.

Consider `Oc1ccc(C2(c3ccc(O)cc3)c3ccccc3-c3ccccc32)cc1`, for which the Potency in assay [1] is 89.8 µM (active); in assay [3], 54.9 µM (active); in [12] it was 43.6 µM (active); in [16], 49 µM (active); in [4], 49 µM (active); in assay [8], 61.6 µM (active). Besides, the Potency in assay [18] is 61.6 µM (active). The activity change, positive = activation in [2] (setting [20]) is -78.7% (inactive). Further, the Potency entry in assay [13], in [15], in [5], in assay [9] and in [10] was “inactive” throughout.

Turning to `Oc1cc(Cl)c(Cl)c(Cl)c1`, the Potency in assay [1] is 42.7 µM (active); in [19] it was 29.1 µM (active); in assay [15], 13.1 µM (active); in [10], 11.7 µM (active). In addition, the activity change, positive = activation in assay [2] (setting [20]) is -65.2% (inactive). Also, the Potency result in assay [3], in [13], in [14], in [4], in assay [5] and in assay [6] was “inactive” in each case. The Potency entry in assay [7], in [8], in assay [9] and in assay [11] was “inactive” each time.

For the compound `CSCCCN=C=S`, the Potency result in assay [1], in [19], in assay [3], in assay [13], in assay [14] and in assay [4] was “inactive” in each case. In addition, the Potency result in [5], in assay [7], in assay [9], in assay [10] and in assay [11] was “inactive” each time. Also, in assay [2] (setting [20]), the activity change, positive = activation was -13.5% (inactive).

`COC12CC[C@@]3(C[C@@H]1C(C)(O)C(C)(C)C)[C@H]1Cc4ccc(O)c5c4[C@@]3(CCN1CC1CC1)[C@H]2O5` (some centres undefined): the Potency in assay [1] is 28.2 µM (active); in [3] it was 43.4 µM (active); in assay [12] it was 24.4 µM (active); in assay [14], 48.6 µM (active); in assay [15], 24.4 µM (active); in assay [16], 24.4 µM (active). Also, the Potency in assay [4] is 43.4 µM (active); in [5], 38.6 µM (active); in assay [6], 43.4 µM (active); in assay [18] it was 24.4 µM (active); in [10], 38.6 µM (active). Moreover, the activity change, positive = activation in [2] (setting [20]) was -68% (inactive). In addition, the Potency entry in [13] and in assay [9] was “inactive” throughout.
